Laboratory results as given in PubChem BioAssay (NCATS).
Results filed as inconclusive are left out. A call without a number means that no potency is given here. Calls of active or inactive are those of the source. Calls come from the whole dose curve; as a rule, active = well fitted curve in the direction sought with a large enough effect; inconclusive = small, poorly fitted or top-dose-only effect, or another doubt; inactive = no such curve, though single readings can be large; an effect the other way counts as inactive or inconclusive.

Tested on: not listed separately
Assay: Viability counterscreen for antagonist of constitutive androstane receptor (CAR) against the NCATS DSHEA and TCM libraries (AID 1794837);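 note: compound exposure lasted 24 h before viability reading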
Settings: CAR reporter cell line viability counterscreen, qHTS; series mostly up to 40 µM
Summary of the method: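 Cell viability, CellTiter-Fluor, Ex/Em 405/540 nm, 1 h at 37C. HepG2-CYP2B6-hCAR, 2,500 cells/well; cpds + CITCO 48 uM final (antagonist mode), 24 h, 37C/5% CO2.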

| SMILES | outcome |
| --- | --- |
| C=C[C@H]1CN2CC[C@@]3(C(=O)Nc4ccccc43)[C@@H]2C[C@@H]1/C(=C\OC)C(=O)OC | inactive |
| CC[C@@H]1CN2CC[C@]3(C(=O)Nc4ccccc43)[C@@H]2C[C@@H]1/C(=C\OC)C(=O)OC | inactive |
| COc1cc2c(cc1O)C[C@H]1c3c(cc(OC)c(O)c3-2)CCN1C | inactive |
| C=C[C@H]1CN2CCc3c([nH]c4ccccc34)[C@H]2C[C@@H]1/C(=C\OC)C(=O)OC | inactive |
| CCCCCCCCCCCCCCCCCCCC(=O)O | inactive |
| COC1=C[C@@]23CCN(C)[C@H](Cc4ccc(OC)c(O)c42)C3=CC1=O | inactive |
| COC(=O)C1=CO[C@@H](C)[C@@H]2CN3CC[C@@]4(C(=O)Nc5ccccc54)[C@@H]3CC12 (some centres undefined) | inactive |

Biological target: Nuclear receptor subfamily 1 group I member 3 (Homo sapiens) (UniProt Q14994)
Assay: Primary qHTS for agonist of constitutive androstane receptor (CAR) against the NCATS DSHEA and TCM libraries (AID 1794839); note: potency is the fitted concentration of half-maximal effect
Settings: CAR agonist reporter cells, qHTS luminescence; Potency: CAR antagonist co-added at 0.75 µM unless noted; series mostly up to 40 µM
Summary of the method: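 Luminescence from ONE-Glo luciferase was the agonist read-out in HepG2-CYP2B6-hCAR cells exposed 24 h to test substances. Wells also held the CAR antagonist PK11195 at 0.75 µM final. Viability was by CellTiter-Fluor fluorescence.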

Nuclear receptor subfamily 1 group I member 3 (Homo sapiens), sequence (Q14994 whole entry, looked up): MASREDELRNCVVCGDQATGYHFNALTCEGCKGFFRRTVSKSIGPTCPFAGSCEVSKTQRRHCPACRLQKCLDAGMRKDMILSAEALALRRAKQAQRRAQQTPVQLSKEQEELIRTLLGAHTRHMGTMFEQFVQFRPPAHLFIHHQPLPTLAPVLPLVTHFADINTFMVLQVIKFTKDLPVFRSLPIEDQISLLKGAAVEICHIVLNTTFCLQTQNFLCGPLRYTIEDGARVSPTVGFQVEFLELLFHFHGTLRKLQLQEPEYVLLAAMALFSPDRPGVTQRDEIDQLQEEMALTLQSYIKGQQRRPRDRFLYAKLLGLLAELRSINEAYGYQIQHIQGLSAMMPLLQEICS

| SMILES | Potency |
| --- | --- |
| C=C[C@H]1CN2CC[C@@]3(C(=O)Nc4ccccc43)[C@@H]2C[C@@H]1/C(=C\OC)C(=O)OC | inactive |
| CC[C@@H]1CN2CC[C@]3(C(=O)Nc4ccccc43)[C@@H]2C[C@@H]1/C(=C\OC)C(=O)OC | inactive |
| COc1cc2c(cc1O)C[C@H]1c3c(cc(OC)c(O)c3-2)CCN1C | 12.6 µM (active) |
| C=C[C@H]1CN2CCc3c([nH]c4ccccc34)[C@H]2C[C@@H]1/C(=C\OC)C(=O)OC | inactive |
| CCCCCCCCCCCCCCCCCCCC(=O)O | inactive |
| COC1=C[C@@]23CCN(C)[C@H](Cc4ccc(OC)c(O)c42)C3=CC1=O | inactive |
| COC(=O)C1=CO[C@@H](C)[C@@H]2CN3CC[C@@]4(C(=O)Nc5ccccc54)[C@@H]3CC12 (some centres undefined) | inactive |
